For some of these results: Results with a measured potency or affinity are listed apart.
Experiments:
Set-up in all cases: scale not given: direction of the effect not stated beside the values
[1] = target: Protein translocase subunit SecA (Escherichia coli (strain K12)) (UniProt P10408); assay: Assay to Identify E. coli SecA ATPase Inhibitors; format: functional; details: 30 µM
[2] = target: T1, Ubiquitin-activating enzyme e1, putative (Leishmania donovani (strain BPK282A1)) (UniProt E9BSI1); assay: Leishmania donovani Ubiquitin Activating Enzyme (LdE1); format: functional; details: 30 µM
T1 sequence (whole entry): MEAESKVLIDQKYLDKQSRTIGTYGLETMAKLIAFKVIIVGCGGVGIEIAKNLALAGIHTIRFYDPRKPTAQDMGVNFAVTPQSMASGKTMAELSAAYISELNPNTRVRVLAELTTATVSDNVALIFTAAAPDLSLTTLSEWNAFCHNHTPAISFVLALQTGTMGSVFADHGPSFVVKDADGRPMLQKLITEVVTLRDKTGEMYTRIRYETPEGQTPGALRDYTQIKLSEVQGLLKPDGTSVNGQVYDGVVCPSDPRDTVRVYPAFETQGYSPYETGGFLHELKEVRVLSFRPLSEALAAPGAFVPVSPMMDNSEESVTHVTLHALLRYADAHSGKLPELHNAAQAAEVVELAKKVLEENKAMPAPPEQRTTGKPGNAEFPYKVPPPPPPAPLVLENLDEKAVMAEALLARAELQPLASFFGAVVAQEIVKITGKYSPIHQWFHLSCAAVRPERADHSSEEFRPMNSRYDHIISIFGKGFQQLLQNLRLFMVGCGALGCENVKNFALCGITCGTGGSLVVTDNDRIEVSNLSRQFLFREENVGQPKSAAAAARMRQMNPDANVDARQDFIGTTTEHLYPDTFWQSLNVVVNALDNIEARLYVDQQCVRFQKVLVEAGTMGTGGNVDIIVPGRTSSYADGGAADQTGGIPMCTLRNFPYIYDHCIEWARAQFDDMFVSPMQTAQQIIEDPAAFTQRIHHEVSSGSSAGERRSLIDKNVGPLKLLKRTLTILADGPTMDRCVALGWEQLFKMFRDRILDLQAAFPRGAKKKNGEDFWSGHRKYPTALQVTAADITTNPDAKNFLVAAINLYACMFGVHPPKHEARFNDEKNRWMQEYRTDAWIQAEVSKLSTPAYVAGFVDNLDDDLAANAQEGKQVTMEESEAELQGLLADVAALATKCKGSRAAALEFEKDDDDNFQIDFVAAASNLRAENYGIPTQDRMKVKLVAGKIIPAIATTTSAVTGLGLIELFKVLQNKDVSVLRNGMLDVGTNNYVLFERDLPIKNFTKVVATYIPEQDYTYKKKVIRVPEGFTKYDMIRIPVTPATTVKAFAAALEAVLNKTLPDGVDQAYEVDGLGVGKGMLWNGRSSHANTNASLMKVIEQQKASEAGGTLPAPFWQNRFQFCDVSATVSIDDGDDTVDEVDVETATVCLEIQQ

[3] = target: AMP-activated protein kinase, AMPK (Homo sapiens) (UniProt P54646+O43741+P54619+Q9UGJ0+Q9Y478+Q13131+Q9UGI9); assay: AMP-dependent Kinase enzyme assay. An in vitro enzyme assay that detects ADP turnover that is directly proportional to AMPK activity. This uses naive AMPK that is activated during the assay with MK-8722; format: functional; details: 30 µM
[4] = target: Sialic acid-binding Ig-like lectin 9 (Homo sapiens) (UniProt Q9Y336); assay: Hs-Siglec9 ALPHAscreen SOP 20170721; details: 10 µM
Trypanosoma cruzi = assay: Trypanosoma cruzi phosphomannomutase and mannose-1-phosphate guanylyltransferase assay; format: functional; details: 10 µM
[5] = target: T2, Arginase-2, mitochondrial (Homo sapiens) (UniProt P78540); assay: in vitro enzyme assay to detect the production of urea directly proportional to the activity of Arginase II; format: functional; details: 33.3 µM; also: in the data most compounds retested in dose-response had high values
T2 sequence (whole entry): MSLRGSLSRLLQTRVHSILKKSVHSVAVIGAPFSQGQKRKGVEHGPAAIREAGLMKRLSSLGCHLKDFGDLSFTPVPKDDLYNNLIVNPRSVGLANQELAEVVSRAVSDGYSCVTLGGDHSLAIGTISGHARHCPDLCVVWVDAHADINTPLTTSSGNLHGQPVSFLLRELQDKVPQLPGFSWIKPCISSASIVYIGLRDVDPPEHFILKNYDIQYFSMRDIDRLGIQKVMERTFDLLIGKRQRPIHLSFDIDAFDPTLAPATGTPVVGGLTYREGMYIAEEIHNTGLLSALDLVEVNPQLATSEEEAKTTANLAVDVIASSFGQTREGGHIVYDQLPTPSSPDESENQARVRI

[6] = target: T3, Proteasome subunit beta (Trypanosoma cruzi) (UniProt O96673); assay: Trypanosoma cruzi proteasome chymotrypsin-like activity (TcProtChymo) assay.; also: in the data most compounds retested in dose-response had high values; format: functional; details: 9.37 µM
T3 sequence (whole entry): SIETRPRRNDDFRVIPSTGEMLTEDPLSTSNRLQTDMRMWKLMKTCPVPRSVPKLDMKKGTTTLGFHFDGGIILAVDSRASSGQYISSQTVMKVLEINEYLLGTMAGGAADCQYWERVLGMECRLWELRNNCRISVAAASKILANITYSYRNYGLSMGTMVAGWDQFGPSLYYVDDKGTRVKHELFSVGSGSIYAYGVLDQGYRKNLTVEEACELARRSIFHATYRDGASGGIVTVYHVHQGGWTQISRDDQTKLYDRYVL

Homo sapiens = species: Homo sapiens; assay: To identify inhibition of the IFN signalling (Jak-Stat) pathway via expression of an eGFP reporter gene under the control of an IFN-stimulated response element (ISRE) containing MxA promoter.; format: functional; details: 30 µM
[7] = target: T4, Tyrosyl-tRNA synthetase, putative (Trypanosoma cruzi (strain CL Brener)) (UniProt Q4DSP6); assay: Trypanosoma cruzi tyrosyl tRNA synthetase (TcYRS) _High Tyrosine SOP; format: functional; details: 30 µM; also: in the data most compounds retested in dose-response had high values
T4 sequence (whole entry): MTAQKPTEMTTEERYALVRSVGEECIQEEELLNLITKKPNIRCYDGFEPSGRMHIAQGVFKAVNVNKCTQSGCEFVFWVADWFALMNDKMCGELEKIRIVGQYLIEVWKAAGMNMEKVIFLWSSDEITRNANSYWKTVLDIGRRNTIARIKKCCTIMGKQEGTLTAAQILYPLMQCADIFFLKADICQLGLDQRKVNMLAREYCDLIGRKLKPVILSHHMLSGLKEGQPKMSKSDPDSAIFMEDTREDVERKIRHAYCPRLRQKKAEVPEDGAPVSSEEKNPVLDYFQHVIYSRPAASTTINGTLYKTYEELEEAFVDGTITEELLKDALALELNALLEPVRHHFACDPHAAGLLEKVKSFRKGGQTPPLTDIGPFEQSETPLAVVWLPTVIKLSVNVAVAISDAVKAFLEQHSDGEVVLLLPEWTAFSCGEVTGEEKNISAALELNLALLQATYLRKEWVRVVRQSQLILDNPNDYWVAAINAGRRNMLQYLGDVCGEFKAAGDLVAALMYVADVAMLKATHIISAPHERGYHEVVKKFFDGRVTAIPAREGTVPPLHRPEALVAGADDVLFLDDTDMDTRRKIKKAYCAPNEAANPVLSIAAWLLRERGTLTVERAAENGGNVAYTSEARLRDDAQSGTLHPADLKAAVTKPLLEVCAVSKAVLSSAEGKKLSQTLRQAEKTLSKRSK

[8] = target: T4, Tyrosyl-tRNA synthetase, putative (Trypanosoma cruzi (strain CL Brener)); assay: Trypanosoma cruzi tyrosyl tRNA synthetase (TcYRS) SOP; format: functional; details: 30 µM
[9] = target: Chromo domain-containing protein 1 (Saccharomyces cerevisiae (strain ATCC 204508 / S288c) (Baker's yeast)) (UniProt P32657); assay: ScCHD-1 Enzyme Inhibition Assay; format: functional; details: 30 µM; also: in the data most compounds retested in dose-response had high values
Chain of Chromo domain-containing protein 1 (Saccharomyces cerevisiae (strain ATCC 204508 / S288c) (Baker's yeast)) (P32657 whole entry, the tested form may be a part): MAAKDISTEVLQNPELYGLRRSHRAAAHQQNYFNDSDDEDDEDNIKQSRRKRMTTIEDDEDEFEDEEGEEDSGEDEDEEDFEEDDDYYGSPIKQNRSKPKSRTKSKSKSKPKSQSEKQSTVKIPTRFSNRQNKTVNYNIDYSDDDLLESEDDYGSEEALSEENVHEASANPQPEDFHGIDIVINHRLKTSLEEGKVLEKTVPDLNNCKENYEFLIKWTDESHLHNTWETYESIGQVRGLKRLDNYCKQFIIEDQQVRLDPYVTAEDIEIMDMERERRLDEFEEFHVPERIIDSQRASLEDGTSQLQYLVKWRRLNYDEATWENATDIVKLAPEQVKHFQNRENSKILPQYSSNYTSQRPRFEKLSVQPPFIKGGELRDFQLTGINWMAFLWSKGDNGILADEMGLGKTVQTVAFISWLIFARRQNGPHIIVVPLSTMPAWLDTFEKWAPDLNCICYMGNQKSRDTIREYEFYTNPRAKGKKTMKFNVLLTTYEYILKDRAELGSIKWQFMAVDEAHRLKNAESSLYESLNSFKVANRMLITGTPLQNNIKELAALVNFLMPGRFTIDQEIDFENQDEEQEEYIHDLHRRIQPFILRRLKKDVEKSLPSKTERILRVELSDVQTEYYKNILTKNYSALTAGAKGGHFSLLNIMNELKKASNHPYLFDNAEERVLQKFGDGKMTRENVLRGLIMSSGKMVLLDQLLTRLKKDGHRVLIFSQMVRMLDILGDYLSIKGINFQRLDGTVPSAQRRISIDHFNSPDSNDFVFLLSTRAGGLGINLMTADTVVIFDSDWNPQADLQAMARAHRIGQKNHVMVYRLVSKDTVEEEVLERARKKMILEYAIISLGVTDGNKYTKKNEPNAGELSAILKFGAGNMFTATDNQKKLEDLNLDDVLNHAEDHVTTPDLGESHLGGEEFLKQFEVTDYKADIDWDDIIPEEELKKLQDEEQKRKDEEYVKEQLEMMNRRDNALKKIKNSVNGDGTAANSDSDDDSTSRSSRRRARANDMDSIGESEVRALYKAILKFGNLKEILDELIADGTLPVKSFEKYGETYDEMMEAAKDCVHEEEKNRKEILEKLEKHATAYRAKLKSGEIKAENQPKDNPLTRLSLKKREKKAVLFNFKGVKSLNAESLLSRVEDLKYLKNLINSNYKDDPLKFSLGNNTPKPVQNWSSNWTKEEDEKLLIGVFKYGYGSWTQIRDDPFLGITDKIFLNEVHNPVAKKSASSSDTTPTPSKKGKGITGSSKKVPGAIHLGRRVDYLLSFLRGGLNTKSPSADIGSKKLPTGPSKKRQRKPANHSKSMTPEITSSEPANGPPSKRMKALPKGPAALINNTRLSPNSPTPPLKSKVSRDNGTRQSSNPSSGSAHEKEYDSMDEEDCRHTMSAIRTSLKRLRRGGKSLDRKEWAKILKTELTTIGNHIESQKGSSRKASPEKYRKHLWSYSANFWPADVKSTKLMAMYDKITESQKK

Chain of Protein translocase subunit SecA (Escherichia coli (strain K12)) (P10408 whole entry): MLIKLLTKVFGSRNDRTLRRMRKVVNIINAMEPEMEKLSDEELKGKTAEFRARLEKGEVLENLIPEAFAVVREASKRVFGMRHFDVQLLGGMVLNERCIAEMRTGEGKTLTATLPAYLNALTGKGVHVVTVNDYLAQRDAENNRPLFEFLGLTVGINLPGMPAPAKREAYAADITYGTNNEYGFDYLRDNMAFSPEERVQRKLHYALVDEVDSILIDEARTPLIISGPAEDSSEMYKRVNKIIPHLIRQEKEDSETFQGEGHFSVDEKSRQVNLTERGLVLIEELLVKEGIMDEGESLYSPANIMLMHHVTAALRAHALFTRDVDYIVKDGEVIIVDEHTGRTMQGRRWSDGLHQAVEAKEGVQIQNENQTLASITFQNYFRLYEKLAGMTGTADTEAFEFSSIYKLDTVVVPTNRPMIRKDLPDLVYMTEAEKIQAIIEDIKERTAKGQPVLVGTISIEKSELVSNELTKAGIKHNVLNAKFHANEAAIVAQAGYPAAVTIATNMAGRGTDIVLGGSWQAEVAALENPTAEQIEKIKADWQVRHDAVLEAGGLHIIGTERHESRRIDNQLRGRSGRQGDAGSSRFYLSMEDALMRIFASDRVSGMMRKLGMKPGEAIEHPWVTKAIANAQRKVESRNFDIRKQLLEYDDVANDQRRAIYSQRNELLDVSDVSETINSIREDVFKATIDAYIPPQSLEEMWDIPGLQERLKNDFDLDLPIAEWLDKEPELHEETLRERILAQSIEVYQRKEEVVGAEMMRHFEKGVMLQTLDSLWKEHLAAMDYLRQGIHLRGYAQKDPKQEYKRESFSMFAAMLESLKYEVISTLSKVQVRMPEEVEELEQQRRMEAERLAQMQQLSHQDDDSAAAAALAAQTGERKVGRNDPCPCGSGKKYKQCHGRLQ
Chain of Sialic acid-binding Ig-like lectin 9 (Homo sapiens) (Q9Y336 whole entry): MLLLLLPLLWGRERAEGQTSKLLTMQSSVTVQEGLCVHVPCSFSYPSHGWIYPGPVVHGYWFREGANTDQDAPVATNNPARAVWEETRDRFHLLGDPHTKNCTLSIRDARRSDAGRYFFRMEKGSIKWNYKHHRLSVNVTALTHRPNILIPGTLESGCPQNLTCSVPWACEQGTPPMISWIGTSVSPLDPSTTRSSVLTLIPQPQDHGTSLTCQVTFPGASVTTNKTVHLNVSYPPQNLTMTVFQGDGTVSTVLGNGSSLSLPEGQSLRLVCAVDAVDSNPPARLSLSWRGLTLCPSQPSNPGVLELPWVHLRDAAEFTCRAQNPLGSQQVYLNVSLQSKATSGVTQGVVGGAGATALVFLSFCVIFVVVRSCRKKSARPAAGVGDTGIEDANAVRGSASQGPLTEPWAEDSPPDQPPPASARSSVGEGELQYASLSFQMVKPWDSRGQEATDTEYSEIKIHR

Compound: Cc1cc(NS(=O)(=O)c2ccccc2F)ccc1-n1cccc1C(=O)O
- Percent Effect [1]: -2.35%
- Percent Effect [2]: 2.63%
- Percent Effect [3]: 6.59%
- Percent Effect [4]: 4.36%
- Percent Effect (Trypanosoma cruzi): -1.27%
- Percent Effect [5]: -7.1%
- Percent Effect [6]: 24.1%
- Percent Effect (Homo sapiens): -10.4%
- Percent Effect [7]: -4.25%
- Percent Effect [8]: 0%
- Percent Effect [9]: -2.97%

Compound: O=C1CC[C@H]2[C@H](CCN2C(=O)C2CCCO2)N1Cc1ccncc1 (stereo partly drawn)
- Percent Effect [1]: -2.88%
- Percent Effect [2]: 22.7%
- Percent Effect [3]: -8.21%
- Percent Effect [4]: -5.26%
- Percent Effect (Trypanosoma cruzi): 2.36%
- Percent Effect [5]: -8.63%
- Percent Effect [6]: 14.1%
- Percent Effect (Homo sapiens): 12.9%
- Percent Effect [7]: 1.06%
- Percent Effect [8]: 7.69%
- Percent Effect [9]: -8.01%

Compound: COc1c(CNC(c2ccc(F)cc2)c2nccn2C)c(C)nn1C (stereo not drawn)
- Percent Effect [1]: -4.41%
- Percent Effect [2]: 23.7%
- Percent Effect [3]: -3.24%
- Percent Effect [4]: -2.7%
- Percent Effect (Trypanosoma cruzi): 10.9%
- Percent Effect [5]: -0.383%
- Percent Effect [6]: 13.4%
- Percent Effect (Homo sapiens): 10.1%
- Percent Effect [7]: 9.31%
- Percent Effect [8]: 29.3%
- Percent Effect [9]: -12.6%

Compound: O=C1CCc2cc(-c3csc(CCN4CCCC4=O)n3)ccc2N1
- Percent Effect [1]: -2.58%
- Percent Effect [2]: 20.8%
- Percent Effect [3]: 4.11%
- Percent Effect [4]: 2.39%
- Percent Effect (Trypanosoma cruzi): 0.936%
- Percent Effect [5]: -4.98%
- Percent Effect [6]: 5.41%
- Percent Effect (Homo sapiens): 22.8%
- Percent Effect [7]: 15.5%
- Percent Effect [8]: 19.5%
- Percent Effect [9]: -7.82%

Compound: CN(C)CC(=O)N1C[C@@H]2CC[C@H](Oc3ccccc3Cl)[C@@H]2C1
- Percent Effect [1]: -5.55%
- Percent Effect [2]: -4.05%
- Percent Effect [3]: 9.46%
- Percent Effect [4]: 5.31%
- Percent Effect (Trypanosoma cruzi): -2.17%
- Percent Effect [5]: -3.48%
- Percent Effect [6]: -2.5%
- Percent Effect (Homo sapiens): 6.65%
- Percent Effect [7]: -1.07%
- Percent Effect [8]: 3.9%
- Percent Effect [9]: 9.09%

Compound: Cc1nc(CN2CCCN(CCOc3cccc(C#N)c3)CC2)no1
- Percent Effect [1]: -0.969%
- Percent Effect [2]: 13.2%
- Percent Effect [3]: -4.74%
- Percent Effect [4]: -2.13%
- Percent Effect (Trypanosoma cruzi): -7.38%
- Percent Effect [5]: 3.24%
- Percent Effect [6]: 16.3%
- Percent Effect (Homo sapiens): 7.6%
- Percent Effect [7]: 6.4%
- Percent Effect [8]: 11.1%
- Percent Effect [9]: -9.28%

Compound: CCOC(=O)NC(CNC(=O)c1ccccn1)CC(C)C (stereo not drawn)
- Percent Effect [1]: -4.62%
- Percent Effect [2]: 5.41%
- Percent Effect [3]: 0.908%
- Percent Effect [4]: -3.92%
- Percent Effect (Trypanosoma cruzi): -3.03%
- Percent Effect [5]: 2.23%
- Percent Effect [6]: 4.72%
- Percent Effect (Homo sapiens): -2.89%
- Percent Effect [7]: 2.15%
- Percent Effect [8]: 8.64%
- Percent Effect [9]: -5.52%

Compound: COc1ncccc1C(=O)N1CCC(CNC(C)=O)CC1
- Percent Effect [1]: -4.18%
- Percent Effect [2]: 5.33%
- Percent Effect [3]: -0.618%
- Percent Effect [4]: 3.6%
- Percent Effect (Trypanosoma cruzi): -2.43%
- Percent Effect [5]: 1.56%
- Percent Effect [6]: 6.28%
- Percent Effect (Homo sapiens): -6.88%
- Percent Effect [7]: 4.92%
- Percent Effect [8]: 13.6%
- Percent Effect [9]: -5.96%

Source: ChEMBL document CHEMBL3988442, “University of Dundee, Small-Polar-MMV Screening Library” (2021)
